# Only some compounds are listed: those with a hit (about 21% of all), similar ones and a draw of the others.
# DT40 TDP1 CPT = qHTS for Inhibitors of human tyrosyl-DNA phosphodiesterase 1 (TDP1): qHTS in cells in presence of CPT | chicken DT40 Tdp1-/-;hTDP1 cells + 20 nM CPT, ATP luminescence, 48 h | Potency, µM (top dose mostly 46.2 µM), for inactives: at the highest dose activity change, negative = growth inhibition, usual class: inhibitors | 12% of 420,000 active; also: potency is read from the fitted curve at half-maximal effect; % is scaled to controls: 0 for no effect and ±100 for the full control effect; nearly all actives have a fitted effect of over 55% in size
#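 Cell growth measured by CellTiter-Glo luminescence after a minimum 48 h, 37 C compound exposure with 20 nM CPT in Tdp1-knockout DT40 cells stably expressing hTDP1, seeded 400/well; qHTS titration format.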
# IL-1B inflam inh = qHTS for Inhibitors of Inflammasome Signaling: IL-1-beta AlphaLISA Primary Screen; THP-1 LPS/ATP IL-1B secretion, AlphaLISA, 16 h; active compounds read low; activity change, % at 57.5 µM; 4.7% of 360,000 active; AID 743279, 2014; in the data active = activity change below about -50%; inconclusive = mostly about -30% to -49%; also: % is scaled to controls: 0 for no effect and ±100 for the full control effect
#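 THP-1 cells pretreated 1 hr with compounds (up to 57.5 uM final), then stimulated with LPS (250 ng/mL final) plus ATP (1.25 mM final); secreted IL-1B measured by AlphaLISA after 16 hr, decreased signal indicating inhibition.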
# DRD3 agonist = qHTS of D3 Dopamine Receptor Agonist: qHTS. D3R DiscoveRx beta-arrestin cells, luminescence, 90 min. max activation, %. 0.58% of 410,000 active. AID 652048, 2013; in the data active = max activation above about 30%; also: 0% is about no effect
# Target sequence (P35462 whole entry, looked up): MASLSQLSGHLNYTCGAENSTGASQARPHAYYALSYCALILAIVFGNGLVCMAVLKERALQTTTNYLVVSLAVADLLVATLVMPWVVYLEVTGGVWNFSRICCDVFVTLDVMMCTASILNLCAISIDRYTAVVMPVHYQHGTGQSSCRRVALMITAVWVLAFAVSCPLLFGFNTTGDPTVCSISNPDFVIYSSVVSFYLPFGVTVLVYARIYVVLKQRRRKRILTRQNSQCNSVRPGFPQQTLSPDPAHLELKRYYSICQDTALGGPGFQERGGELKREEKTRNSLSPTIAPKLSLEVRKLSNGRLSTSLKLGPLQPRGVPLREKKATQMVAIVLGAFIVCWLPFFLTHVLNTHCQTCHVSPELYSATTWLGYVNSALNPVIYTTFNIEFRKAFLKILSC
#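 Cells at 1500/well, incubated overnight, then treated with pinned compounds (dopamine as control) for 90 min at 37 degrees C. DiscoveRx reagent added for 30 - 60 minutes at room temperature; luminescence read.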
# ClpP mod = qHTS Assay for Activators of ClpP; purified B. subtilis ClpP, FRET peptide cleavage, 20 min; 1.9% of 340,000 active; ATP-dependent Clp protease proteolytic subunit (Bacillus subtilis (strain 168)), P80244; Potency, µM (top dose mostly 57.5 µM), for the others: at the top dose activity change, negative = active; AID 651965, 2013; active = well fitted falling curve with a large enough effect; inconclusive = small, poorly fitted or top-dose-only effect; inactive = no such curve, though single readings can be large or run the other way; also: potency is read from the fitted curve at half-maximal effect; the source files actives as falling curves though it sought activators and does not explain the sign; nearly all actives have a fitted effect of over 65% in size
# Target sequence (P80244 whole entry, looked up): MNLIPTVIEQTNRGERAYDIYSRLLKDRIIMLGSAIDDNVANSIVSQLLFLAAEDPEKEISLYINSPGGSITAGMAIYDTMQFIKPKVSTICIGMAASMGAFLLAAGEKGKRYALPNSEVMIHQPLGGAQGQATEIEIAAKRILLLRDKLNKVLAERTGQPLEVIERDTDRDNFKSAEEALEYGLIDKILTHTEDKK
#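 Purified B. subtilis ClpP, 10 microg/mL final in Tris/HCl pH8 with KCl, BSA, glycerol and Tween-20, cleaved an Abz/nitrotyrosine-quenched decapeptide. Fluorescence (ex 320, em 430) was read at 0 and 20 min at room temperature. Delta was normalized to 5.8 microM ADEP and DMSO/no-enzyme controls.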
# D3 antag = qHTS of D3 Dopamine Receptor Antagonist: qHTS. D3R cells, DiscoveRx beta-arrestin luminescence, antagonist mode; active compounds read low. max response, negative = inhibition, %. 2.5% of 360,000 active; in the data active = max response below about -50%; inconclusive = no clear call, values can overlap the other calls; also: % is scaled to controls: 0 for no effect and ±100 for the full control effect
#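 Cells expressing the human receptor were seeded at 1500 cells/well, incubated overnight at 37 degrees C in 5% CO2, then exposed to library compounds with dopamine controls for 90 minutes at 37 degrees C before luminescent detection.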
# DT40 TDP1 no CPT = qHTS for Inhibitors of human tyrosyl-DNA phosphodiesterase 1 (TDP1): qHTS in cells in absence of CPT; DT40 Tdp1-/- hTDP1 cells, no CPT, ATP luminescence, 48 h; AID 686978, 2013; 15% of 420,000 active; Potency, µM (titrated, usually from 46.2 µM), for the others: at the top dose activity change, negative = growth inhibition, most hits filed as inhibitors; also: potency is read from the fitted curve at half-maximal effect; % is scaled to controls: 0 for no effect and ±100 for the full control effect; nearly all actives have a fitted effect of over 55% in size
#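 No-CPT arm: Tdp1-/-;hTDP1 DT40 cells (400/well) plus compounds, incubated ≥48 hr at 37 °C. Readout CellTiter-Glo luminescence.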
# Starred values were filed as active, the others as inactive; ? = inconclusive; · = no result shown. Unless noted, calls follow the shape of the dose curve; as a rule, active = well fitted inhibition curve with a large enough effect; inconclusive = small, poorly fitted or top-dose-only effect; inactive = flat fitted curve, though single readings scatter.
SMILES,DT40 TDP1 CPT,IL-1B inflam inh,DRD3 agonist,ClpP mod,D3 antag,DT40 TDP1 no CPT
COc1ccc(C(=O)N2CCC(C(=O)Nc3ccc(OC)cc3OC)CC2)cc1,20%,·,0,-1%,·,5%
Cn1c(N)c(N=O)c(=O)n(C)c1=S,-9%,8,-10,·,-24,?
O=C(Nc1ccc([N+](=O)[O-])cc1)c1nc[nH]c1C(=O)NC1CCCCC1,?,-10,-1,0%,-7,?
O=C(CSc1ncc2c(n1)-c1ccccc1N(Cc1ccc(Cl)cc1)S2(=O)=O)c1ccc(Cl)cc1,?,·,-14,-2%,·,?
Cc1ccc(OC(C)c2nnc(N)s2)cc1Cl (stereo not drawn),21µM*,2,5,-2%,17,?
Cc1ccc(-n2nc(CO)c(C(=O)NCCCc3ccccc3)n2)cc1,?,·,9,22µM*,·,23µM*
COc1ccc(Cl)cc1S(=O)(=O)N1CCN=C1C,18µM*,0,4,0%,14,?
O=C(NCCc1ccccc1)Nc1ccc(Cl)cc1,-7%,-4,-8,0%,-3,-8%
CCc1c(C)nc2nncn2c1NCc1ccc(OC)cc1,16µM*,·,6,-3%,·,18µM*
COc1cc(OC)cc(-c2c(-c3ccc(F)cc3)c3cc(-c4ccc5[nH]ccc5c4)ccc3n2C)c1,29µM*,-19,-7,3%,0,?
CCn1ccnc1CN1CCCC(CO)(Cc2cccc(OC)c2)C1 (stereo not drawn),-22%,13,2,·,5,?
CC1(C)CNc2cc(N)ccc2S1,0%,0,6,·,-9,-21%
Cc1ccc(S(=O)(=O)N(C)CCCN(C)c2nc(-c3cccs3)nc3ccccc23)cc1,16µM*,·,·,?,·,11µM*
CCN(CC)c1ccc(/C=N/N2CCN(Cc3ccccc3Cl)CC2)c(O)c1,?,-26,-15,1%,22,-11%
O=C(Nc1ccc(N2CCN(C(=O)c3ccco3)CC2)c(Cl)c1)c1cccnc1,?,-67*,2,·,40,?
COc1ccc(-c2cc(C(=O)OCC(=O)N(C)C3CCS(=O)(=O)C3)c3ccccc3n2)cc1OC (stereo not drawn),?,-62*,3,·,7,?
CCNC(=O)N(CCOC)CC1CCCN(C2Cc3ccccc3C2)C1 (stereo not drawn),25%,9,-11,·,-12,6%
CC(=O)N1CCN(c2ccc(NC(=S)NC(=O)c3ccc(C)c([N+](=O)[O-])c3)cc2)CC1,-15%,-18,5,32µM*,13,?
COc1ccc(CCNC(=O)c2cc(-c3ccncc3)nc3c(Cl)cccc23)cc1OC,21µM*,-3,-13,0%,-4,21µM*
CCc1ccccc1NC(=O)c1cnc2sc(N3CCCC3)nn2c1=O,-18%,·,7,-4%,·,2%
CCOc1cccc(C2c3c(oc4ccc(F)cc4c3=O)C(=O)N2CCOC)c1 (stereo not drawn),5%,·,-5,0%,·,-4%
CC(OC(=O)c1ccccc1C(=O)N(C)c1ccccc1)C(=O)Nc1ccccc1[N+](=O)[O-] (stereo not drawn),-28%,6,9,0%,5,-32%
Cc1nc2c(n1C1CCCCC1)C(=O)c1ccccc1C2=O,21µM*,17,1,1%,1,15µM*
Cc1nc(-c2cccnc2)sc1CCNS(=O)(=O)c1ccc(F)cc1,·,·,-14,4%,·,·
COc1ccc(C(N)CCc2ccc(C)o2)cc1 (stereo not drawn),?,?,-7,?,23,18µM*
SMILES,DT40 TDP1 CPT,IL-1B inflam inh,DRD3 agonist,ClpP mod,D3 antag,DT40 TDP1 no CPT
O=[N+]([O-])c1cc(C(F)(F)F)ccc1NCCNC(=S)Nc1ccc(Cl)cc1,29µM*,-88*,-6,0%,-17,18µM*
COc1ccc(-c2csc3nc(C)nc(N4CCC(C)CC4)c23)cc1OC,21µM*,9,-14,1%,14,18µM*
COc1cccc(NC(=O)Cn2c(=O)n(CCCC(=O)NCc3ccc4c(c3)OCO4)c(=O)c3ccccc32)c1,-12%,·,-6,?,·,-3%
O=C1NC(=O)C(CC(=O)N(c2ccccc2)C2(C(=O)NC3CCCC3)CCCCC2)N1 (stereo not drawn),-28%,-5,-16,-1%,-20,-14%
COc1ccc(CN(C)C(=O)C(Cc2ccccc2)NC(=O)c2ccccc2)c(OC)c1 (stereo not drawn),?,-24,-12,-4%,20,21µM*
CN(C)Cc1ccccc1-c1ccc2ncnc(N(C)C)c2c1,?,·,·,·,·,-16%
COc1ccc(C)cc1S(=O)(=O)N1CCCC(N2CCN(c3ccccc3)CC2)C1 (stereo not drawn),?,40,-8,-2%,-28,21µM*
CCc1ccc2[nH]c(O)c(N=NC3=NC(=O)CS3)c2c1,2.6µM*,37,-5,1%,-6,1.8µM*
COc1cc(OC)c(NC(=O)c2ccc(-n3cnc4cccnc43)cc2)cc1Cl,·,·,-2,-16%,·,·
CCC(C(=O)Nc1cc(C)ccc1OC)n1nnc(C(=O)OC)c1C(=O)OC (stereo not drawn),-1%,·,-5,1%,·,15%
COC1=CC(=O)C[C@@H](C)[C@]12Oc1c(Cl)c(OC)cc(OC)c1C2=O,?,-2,7,4%,25,17µM*
Cc1c(CCNC(=O)Cc2ccccc2)sc2nc(-c3ccc(F)cc3)nn12,?,·,5,0%,·,?
COc1ccc(CNC(=O)COC(=O)c2ccc(S(=O)(=O)N3CCCCC3)cc2)cc1,2%,6,1,-1%,-9,-21%
COc1ccc(S(=O)(=O)N(C)C[C@@H]2Oc3cc(Br)ccc3S(=O)(=O)N([C@H](C)CO)C[C@@H]2C)cc1,?,-20,-4,-1%,-21,16µM*
COc1cccc(C(C(=O)NC2CCCC2)N2CCN(c3cc(C)ccc3C)CC2)c1OC (stereo not drawn),21µM*,-59*,-8,-2%,-18,21µM*
COc1ccccc1N1CCN(C(=O)c2nn(C)c3c2CS(=O)(=O)c2ccccc2-3)CC1,?,2,-4,0%,-16,?
Cc1ccc(S(=O)(=O)c2cn(C)c3cc(N4CCCCC4)c(F)cc3c2=O)cc1,?,·,3,?,·,?

# Source: PubChem BioAssay
